Records with an inconclusive call do not appear. The source made the active and inactive calls. Unless noted, calls follow the shape of the full dose curve.
What was measured:
[1] = Nuclear factor erythroid 2-related factor 2/antioxidant responsive element (Nrf2/ARE) small molecule agonists: luciferase reporter gene qHTS assay in human keratinocytes (AID 1919969); also: nearly all actives have a fitted effect of over 35% in size; also: potency is read from the fitted curve at half-maximal effect
[2] = target: Gonadotropin-releasing hormone receptor (Homo sapiens) (UniProt P30968); assay: Human gonadotropin-releasing hormone receptor (GnRHR) small molecule agonists, calcium flux assay in GnRHR-HEK293 cells (AID 1920063); also: nearly all actives have a fitted effect of over 35% in size; also: potency is read from the fitted curve at half-maximal effect
Gonadotropin-releasing hormone receptor (Homo sapiens), sequence (P30968 whole entry, looked up): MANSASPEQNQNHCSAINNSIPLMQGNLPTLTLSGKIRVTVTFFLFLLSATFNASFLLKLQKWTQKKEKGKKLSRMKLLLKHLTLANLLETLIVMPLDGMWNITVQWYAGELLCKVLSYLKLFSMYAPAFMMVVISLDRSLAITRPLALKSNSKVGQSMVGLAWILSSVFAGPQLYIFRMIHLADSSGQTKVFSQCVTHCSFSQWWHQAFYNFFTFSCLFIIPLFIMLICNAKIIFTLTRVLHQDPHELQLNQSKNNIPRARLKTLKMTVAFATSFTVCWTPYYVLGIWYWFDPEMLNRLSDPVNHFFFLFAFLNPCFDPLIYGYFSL
In short: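 Calcium flux, agonist mode, human GnRHR stably integrated in HEK293; dye 1 h at 37 C before compound; Ex/Em=480/540 kinetic read, 3 min; 15 concentrations, triplicate.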

[3] = target: KiSS-1 receptor (Homo sapiens) (UniProt Q969F8); assay: Human kisspeptin (KISS1R) small molecule agonists, calcium flux assay in KISS1R-HEK293 cells (AID 1920064; active = well fitted activation curve with a large enough effect in the repeat runs; also: potency is read from the fitted curve at half-maximal effect)
KiSS-1 receptor (Homo sapiens), sequence (Q969F8 whole entry, looked up): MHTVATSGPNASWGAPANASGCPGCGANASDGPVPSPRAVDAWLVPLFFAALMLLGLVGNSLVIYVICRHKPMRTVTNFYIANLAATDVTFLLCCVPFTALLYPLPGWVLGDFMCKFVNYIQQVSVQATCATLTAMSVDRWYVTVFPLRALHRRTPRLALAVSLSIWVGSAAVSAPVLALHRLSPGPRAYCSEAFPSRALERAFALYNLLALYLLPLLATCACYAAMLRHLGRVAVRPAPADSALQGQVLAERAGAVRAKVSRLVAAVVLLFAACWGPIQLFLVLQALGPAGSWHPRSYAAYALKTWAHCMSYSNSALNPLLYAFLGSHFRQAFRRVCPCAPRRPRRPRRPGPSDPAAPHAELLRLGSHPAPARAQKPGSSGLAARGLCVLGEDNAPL
In short: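 Triplicate 15-concentration series were applied to dye-loaded human KISS1R HEK293 cells, and agonist-evoked calcium fluorescence was captured for 3 min.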

[4] = p53 small molecule agonists, cell-based qHTS assay with human liver microsomes (AID 1963577);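 also: p53 response element beta-lactamase reporter cells with liver microsomes plus NADPH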
In short: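 In this qHTS, p53 response-element beta-lactamase cells receive test compound together with a microsome/NADPH activating system (0.5 mg/mL final each) and are incubated 16 h at 37 C before LiveBLAzer fluorescence detection.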

[5] = p53 small molecule agonists, cell-based qHTS assay with human liver microsomes: qHTS cell viability counter screen (AID 1963579); also: nearly all actives have a fitted effect of over 45% in size; also: potency is read from the fitted curve at half-maximal effect
In short: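 Metabolically activated exposure: compounds, human liver microsomes and NADPH (0.5 mg/mL final apiece) were added to p53RE-bla cells seeded 5 h earlier, left 16 h at 37 C, and then assessed for viability by CellTiter-Glo luminescence.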

[6] = p53 small molecule agonists, cell-based qHTS assay: qHTS cell viability counter screen (AID 1963581); also: nearly all actives have a fitted effect of over 45% in size; also: potency is read from the fitted curve at half-maximal effect
In short: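 Multiplexed with the reporter read, a CellTiter-Glo step (30 min, room temperature) gauges ATP-based viability of HCT-116 p53RE-bla cells after 16 h compound incubation at 37 C.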

[7] = target: 5-hydroxytryptamine receptor 2A (Homo sapiens) (UniProt P28223); assay: 5-hydroxytryptamine receptor 2A (HTR2A) small molecule antagonists, cell-based qHTS assay (AID 1963586); also: nearly all actives have a fitted effect of over 45% in size; also: potency is read from the fitted curve at half-maximal effect
5-hydroxytryptamine receptor 2A (Homo sapiens), sequence (P28223 whole entry, looked up): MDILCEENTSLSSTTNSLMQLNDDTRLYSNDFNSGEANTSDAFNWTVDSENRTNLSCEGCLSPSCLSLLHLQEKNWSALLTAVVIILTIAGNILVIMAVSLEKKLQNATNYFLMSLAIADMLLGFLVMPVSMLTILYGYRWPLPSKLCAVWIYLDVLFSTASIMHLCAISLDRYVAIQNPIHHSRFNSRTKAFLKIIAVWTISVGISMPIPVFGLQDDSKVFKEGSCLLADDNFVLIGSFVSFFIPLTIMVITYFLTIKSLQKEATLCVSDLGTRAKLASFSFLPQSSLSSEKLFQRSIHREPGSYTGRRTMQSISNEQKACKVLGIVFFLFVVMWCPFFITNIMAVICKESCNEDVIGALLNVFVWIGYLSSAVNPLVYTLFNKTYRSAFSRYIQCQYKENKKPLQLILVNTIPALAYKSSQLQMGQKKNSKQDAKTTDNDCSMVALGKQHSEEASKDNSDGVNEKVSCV
In short: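 CHO cells stably expressing human HTR2A were plated for 18 h at 37 C, then loaded with calcium dye for 1 h. Compounds were preincubated 5 min at room temperature before DOI (4 nM solution) was added. Kinetic fluorescence was read for 3 min.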

[8] = target: Muscarinic acetylcholine receptor M1 (Homo sapiens) (UniProt P11229); assay: Cholinergic receptor muscarinic 1 (CHRM1) small molecule antagonists, cell-based qHTS assay (AID 1963588); also: nearly all actives have a fitted effect of over 40% in size
Muscarinic acetylcholine receptor M1 (Homo sapiens), sequence (P11229 whole entry, looked up): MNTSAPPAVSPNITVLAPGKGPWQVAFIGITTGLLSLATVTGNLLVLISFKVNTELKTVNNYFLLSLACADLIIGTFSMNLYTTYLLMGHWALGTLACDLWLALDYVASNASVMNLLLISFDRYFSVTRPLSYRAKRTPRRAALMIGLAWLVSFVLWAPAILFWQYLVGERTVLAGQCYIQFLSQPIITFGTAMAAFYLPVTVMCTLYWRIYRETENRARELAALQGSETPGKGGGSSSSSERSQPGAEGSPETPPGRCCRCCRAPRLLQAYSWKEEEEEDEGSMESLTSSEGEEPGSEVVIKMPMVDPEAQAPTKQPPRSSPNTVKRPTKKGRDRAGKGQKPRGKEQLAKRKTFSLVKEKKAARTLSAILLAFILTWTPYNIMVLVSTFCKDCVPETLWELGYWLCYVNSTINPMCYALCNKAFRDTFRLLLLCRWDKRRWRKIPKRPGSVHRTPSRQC
In short: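 Compounds were tested at 15 concentrations in three independent runs. Dye-loaded CHRM1-CHO cells were exposed 5 min at room temperature before stimulation by acetylcholine added at 50nM. Intracellular calcium was read kinetically on FDSS for 3 min.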

[9] = target: Muscarinic acetylcholine receptor M1 (Homo sapiens) (UniProt P11229); assay: Cholinergic receptor muscarinic 1 (CHRM1) small molecule agonists, cell-based qHTS assay (AID 1963589); also: nearly all actives have a fitted effect of over 35% in size
In short: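 qHTS, 15-point titration, 3 independent runs: compounds pin-transferred onto dye-loaded CHRM1-CHO cells (human M1), calcium fluorescence followed every second to detect agonism.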

[10] = target: D(2) dopamine receptor (Homo sapiens) (UniProt P14416); assay: Dopamine D2 receptor (DRD2) small molecule agonists, cell-based qHTS assay (AID 1963594); also: nearly all actives have a fitted effect of over 35% in size
D(2) dopamine receptor (Homo sapiens), sequence (P14416 whole entry, looked up): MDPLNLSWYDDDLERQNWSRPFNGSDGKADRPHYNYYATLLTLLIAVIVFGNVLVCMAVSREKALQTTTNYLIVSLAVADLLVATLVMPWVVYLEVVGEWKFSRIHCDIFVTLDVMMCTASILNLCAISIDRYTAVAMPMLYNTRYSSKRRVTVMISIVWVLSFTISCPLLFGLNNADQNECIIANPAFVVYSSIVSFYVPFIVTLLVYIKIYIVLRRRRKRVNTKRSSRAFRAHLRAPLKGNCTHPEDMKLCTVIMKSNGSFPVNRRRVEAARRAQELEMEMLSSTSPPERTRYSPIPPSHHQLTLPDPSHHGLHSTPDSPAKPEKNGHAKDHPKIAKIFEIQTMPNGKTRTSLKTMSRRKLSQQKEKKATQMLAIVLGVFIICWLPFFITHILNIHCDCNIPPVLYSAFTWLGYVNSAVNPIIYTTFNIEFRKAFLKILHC
In short: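 cAMP accumulation in DRD2-HEK293 cells measured by HTRF after 1 h detection; compounds added 10 min before NKH477 (200nM […]) forskolin-analogue stimulation, 30 min at room temperature, with Ro20-1724 present at 0.1 mM final.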

[11] = target: D(2) dopamine receptor (Homo sapiens) (UniProt P14416); assay: Dopamine D2 receptor (DRD2) small molecule antagonists, cell-based qHTS assay (AID 1963595; active = well fitted inhibition curve with a large enough effect in the signal ratio in the repeat runs, with a control signal flat; the % refers to the signal ratio; also: potency is read from the fitted curve at half-maximal effect)
In short: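 Cells were plated and grown for 24 h at 37 °C. Ro20-1724 (0.1 mM final) went in first, then compound for 10 min. NKH477 (200 nM) with quinpirole (12 nM) followed for 30 min at RT, then HTRF detection reagents for 1 h.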

[12] = G protein-coupled receptor (GPCR) small molecule agonists, calcium flux assay: HEK293 wild type cell line counter screen (AID 1920065); also: potency is read from the fitted curve at half-maximal effect
In short: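 Non-specific calcium responders were flagged by adding DMSO-dissolved compounds to dye-loaded cells and reading 480/540 nm fluorescence each second for 3 min; ATP served as positive control.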

[13] = p53 small molecule agonists, cell-based qHTS assay (AID 1963582; active = well fitted activation curve with a large enough effect in the signal ratio in the repeat runs, not every such curve was filed as active; the % refers to the signal ratio)
In short: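 Beta-lactamase reporter cells (p53RE-bla) treated with compounds for 16 h at 37 C; FRET substrate, 2 h, room temperature; fluorescence intensity.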

[14] = target: 5-hydroxytryptamine receptor 2A (Homo sapiens) (UniProt P28223); assay: 5-hydroxytryptamine receptor 2A (HTR2A) small molecule agonists, cell-based qHTS assay (AID 1963587); also: nearly all actives have a fitted effect of over 30% in size; also: potency is read from the fitted curve at half-maximal effect
In short: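 Kinetic calcium-flux fluorescence (2 min, 1 sec intervals) after compound addition in agonist mode. HTR2A-CHO cells were cultured 18 h, then dye-loaded 1 h at 37 C.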

[15] = cAMP Responsive Elements (CRE) small molecule agonists, cell-based qHTS assay (AID 1963590)
In short: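 Quantitative HTS for CRE agonists: HEK 293T CRE-bla cells, overnight plating, 3 h compound incubation at 37 C/5% CO2, then 2 h room-temperature LiveBLAzer B/G FRET substrate loading.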

[16] = cAMP Responsive Elements (CRE) small molecule antagonists, cell-based qHTS assay (AID 1963591; active = well fitted inhibition curve with a large enough effect in the signal ratio in the repeat runs, not every such curve was filed as active; the % refers to the signal ratio)
In short: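 Fluorescence intensity from cleaved LiveBLAzer B/G substrate (2 h, room temperature) quantified CRE-bla activity in HEK 293T cells exposed 3 h to compound with 0.25 uM final NKH477.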

[17] = target: Beta-2 adrenergic receptor (Homo sapiens) (UniProt P07550); assay: Adrenergic beta2 receptor (ADRB2) small molecule antagonists, cell-based qHTS assay (AID 1963592); also: series mostly up to about 92 µM; nearly all actives have a fitted effect of over 50% in size
Beta-2 adrenergic receptor (Homo sapiens), sequence (P07550 whole entry, looked up): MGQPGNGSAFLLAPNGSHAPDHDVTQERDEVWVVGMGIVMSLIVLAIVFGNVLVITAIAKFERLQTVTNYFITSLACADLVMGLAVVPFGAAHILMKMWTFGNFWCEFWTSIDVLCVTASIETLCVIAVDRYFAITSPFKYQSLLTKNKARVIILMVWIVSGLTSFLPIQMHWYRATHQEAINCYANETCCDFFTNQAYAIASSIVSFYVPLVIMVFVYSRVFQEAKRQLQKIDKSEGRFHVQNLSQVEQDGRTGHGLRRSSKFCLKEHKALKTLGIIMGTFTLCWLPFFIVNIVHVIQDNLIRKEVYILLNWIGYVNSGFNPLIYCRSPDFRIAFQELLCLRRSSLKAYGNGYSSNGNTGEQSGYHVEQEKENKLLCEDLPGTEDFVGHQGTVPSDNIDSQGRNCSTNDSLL
In short: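 Assay format: CHO-ADRB2 cells, 18-20hr seeding at 37C/5% CO2, then compound plus 1nM isoproterenol agonist mix for 0.5hr RT. Homogeneous time-resolved fluorescence cAMP detection after 1hr, expressed as 665/615 nm ratio.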

[18] = p53 small molecule agonists, cell-based qHTS assay with rat liver microsomes: qHTS cell viability counter screen (AID 1963580); also: nearly all actives have a fitted effect of over 45% in size
In short: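 Cytotoxicity counter screen: intracellular ATP read by CellTiter-Glo luminescence in the p53 reporter wells. HCT-116 p53RE-bla cells were treated for 16 h at 37 C alongside rat liver microsomes and NADPH, each 0.5 mg/mL final.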

[19] = target: Beta-2 adrenergic receptor (Homo sapiens) (UniProt P07550); assay: Adrenergic beta2 receptor (ADRB2) small molecule agonists, cell-based qHTS assay (AID 1963593);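 also: CHO cells stably overexpressing human ADRB2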
In short: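 CHO cells stably over-expressing ADRB2 were plated overnight at 37C, then dosed with compounds plus a stimulation mix containing 100uM IBMX and 25uM Ro-20-1724 for 0.5hr at room temperature. cAMP was measured by HTRF competition, 1hr.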

[20] = p53 small molecule agonists, cell-based qHTS assay with rat liver microsomes (AID 1963578)
In short: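 Agonist mode in p53RE-bla reporter cells, with compounds co-incubated 16 h at 37 C alongside 0.5 mg/mL rat liver microsomes and 0.5 mg/mL NADPH (final), followed by a 2 h LiveBLAzer detection step.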

Measured: Potency

O=[N+]([O-])c1cc(C2CCCCC2)c(O)c([N+](=O)[O-])c1
inactive: [3] | [4] | [7] | [8] | [9] | [10] | [11]
active: [1] 13.6 µM | [2] 38.8 µM | [5] 20.4 µM | [6] 20.4 µM

CCN(CC)c1ccc(C(=C2C=CC(=[N+](CC)CC)C=C2)c2cc(S(=O)(=O)O)ccc2S(=O)(=O)[O-])cc1
active: [6] 17.8 µM
inactive: [1] | [2] | [3] | [12] | [13] | [14] | [8] | [9] | [15] | [16]

CC(C)NCC(O)COc1cccc2[nH]ccc12 (stereo not drawn)
inactive: [1] | [2] | [3] | [12] | [13] | [15] | [16] | [17] | [10] | [11]

CN(C)CCCN1c2ccccc2Sc2ccc(C(F)(F)F)cc21
active: [11] 0.0596 µM
not listed: [4] | [6] | [7] | [13] | [14] | [15] | [19] | [20]
inactive: all other assays above

CNS(=O)(=O)c1cc(C(=O)N2CCC(CCN3C4CCC3CC(n3c(C)nc5ccccc53)C4)(c3cccc(F)c3)CC2)c(Cl)cc1F (stereo not drawn)
not listed: [4] | [8] | [13] | [15] | [16] | [18] | [20]
inactive: all other assays above

CCCCCCCCCCCCCCC[C@H](O)[C@@H](N)CO
active: [14] 7.56 µM
not listed: [10] | [11] | [12] | [13] | [17] | [19]
inactive: all other assays above

NC(=O)c1nc(-c2cccc(-c3cc(F)ccc3OCC(F)(F)C(F)(F)F)c2)n[nH]1
not listed: [6] | [11] | [12] | [13] | [15] | [16] | [18] | [19]
inactive: all other assays above

O=C1CCCCCCCCCCCC(=O)OCCO1
active: [14] 5.49 µM
not listed: [4] | [7] | [13] | [15] | [16] | [18] | [20]
inactive: all other assays above

CNCCCC1c2ccccc2C=Cc2ccccc21
active: [7] 7.29 µM
not listed: [8] | [11] | [12] | [15] | [17] | [19]
inactive: all other assays above

Oc1cc(Cl)cc(Cl)c1Cl
inactive: [2] | [3] | [12] | [6] | [14] | [8] | [9] | [17] | [10] | [11]
active: [1] 49.7 µM | [5] 29.6 µM

CO[C@H]1C=CO[C@@]2(C)Oc3c(C)c(O)c4c(O)c(c5c(c4c3C2=O)=NC2(CCN(CC(C)C)CC2)N=5)NC(=O)/C(C)=C\C=C/[C@H](C)[C@H](O)[C@@H](C)[C@@H](O)[C@@H](C)[C@H](OC(C)=O)[C@@H]1C
inactive: [1] | [2] | [3] | [4] | [20] | [5] | [6]

Sc1nc2ccccc2s1
active: [1] 68.6 µM
not listed: [8] | [12] | [15]
inactive: all other assays above

OCCN(CCO)c1nc(N2CCCCC2)c2nc(N(CCO)CCO)nc(N3CCCCC3)c2n1
active: [2] 15.1 µM | [3] 23.9 µM | [12] 16.9 µM
inactive: [1] | [17] | [10] | [11]

CCCCN(CCCC)C(=S)SSC(=S)N(CCCC)CCCC
active: [1] 1.52 µM
not listed: [12] | [18] | [19] | [20]
inactive: all other assays above

O=C(c1ccccc1)C1CCC1
not listed: [4] | [5] | [8] | [13] | [18] | [20]
inactive: all other assays above

OC(CCN1CCCCC1)(c1ccccc1)C1CCCCC1 (stereo not drawn)
inactive: [1] | [2] | [3] | [12] | [5] | [6] | [17] | [10]

O=C(O)CC(=O)C(=O)O
not listed: [4] | [8] | [10] | [13] | [14] | [18] | [19] | [20]
inactive: all other assays above

Source: PubChem BioAssay (Tox21)
